# Screening data deposited in PubChem BioAssay by National Center for Advancing Translational Sciences (NCATS).
# This is a sample that favours compounds with a hit; in the whole collection about 1.2% have one here.
# Pin1 inhibitor: blocks the human prolyl isomerase Pin1; Q13526; Pin1 FP peptide displacement, HiFluor488, 10 min; Potency, µM (highest dose often 115 µM), inactives show top-dose activity, negative = inhibition, most hits filed as inhibitors; 0.009% of 390,000 active; AID 504891; active = well fitted inhibition curve with a large enough effect in the polarisation, with a control signal flat, not every such curve was filed as active; inconclusive = small, poorly fitted or top-dose-only effect, or effect the other way, or a change in a side signal; inactive = no such curve, though single readings can be large or run the other way; the % refers to the polarisation; also: potency is read from the fitted curve at half-maximal effect
# RGS4 inhibitor: blocks human RGS4-accelerated GTP hydrolysis; 0.039% of 390,000 active; Transcreener GDP fluorescence polarization, RGS4-accelerated GTP hydrolysis; P49798; AID 504845; Potency, µM (titrated, usually from 114 µM), inactives show top-dose activity change, negative = inhibition, actives largely listed as inhibitors; also: potency is read from the fitted curve at half-maximal effect; nearly all actives have a fitted effect of over 75% in size
#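 MLSMR compounds (23 nl, pin-transferred) preincubated 10 min at room temperature with a 500nM (2x) first reagent, then RGS4 at 900nM (2x) plus Transcreener GDP mix added; fluorescence polarization (620/688 nm) read before and after 90 min at 30 °C.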
# KCNH2 WT inh: inhibitors of human wildtype KCNH2 potassium channel; Q12809; U2OS, BacMam KCNH2, thallium flux FluxOr; stronger effect = lower value; activity change, % at 1.84 µM; 0.37% of 340,000 active; AID 720551;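 active = maximum activity change below -70%; inconclusive = maximum activity change between -70% and -50%; inactive = maximum activity change above -50%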
#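 U2OS cells transduced with wild-type KCNH2 virus are loaded with FluxOr dye for 45 min, and thallium flux is measured in kinetic reads before and after stimulation buffer. Rate constants are normalized to DMSO controls.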
# GCN5L2 inh: GCN5L2 (KAT2A) acetyltransferase inhibition; Potency, µM (doses to about 58.9 µM), without a hit: top-dose activity change, negative = inhibition, actives largely listed as inhibitors; GCN5L2 HAT assay, ThioGlo1 CoA-SH fluorescence; Q92830; 0.21% of 390,000 active; also: potency is read from the fitted curve at half-maximal effect
#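 GCN5L2 (20nM final) in 50mM HEPES, 0.1mM EDTA pH 7.5, 0.01% Tween-20 was preincubated 15 min at room temperature with compound, then given ThioGlo1 (50uM), H3(1-25) peptide (75uM) and acetyl-CoA (70uM); CoA-thiol fluorescence (Ex340/Em540) was read at 0 and 20 min.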
# KCNH2 3.1 block: blocks the human KCNH2 3.1 channel isoform. 0.95% of 340,000 active. U2OS KCNH2 3.1, thallium flux FluxOr; stronger effect = lower value. activity change, % (tested at about 1.8 µM);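 active = maximum activity change below -70%; inconclusive = maximum activity change from -70% to -50%; inactive = maximum activity change above -50%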;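 also: thallium influx rate constant from kinetic fluorescence after stimulation buffer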
#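 U2OS cells transduced with KCNH2 3.1 mutant virus (1.77 x 10^8 /mL, 4 h), plated overnight at 37 C, loaded 45 min with FluxOr dye plus Red40 quencher. Thallium flux rate constant from kinetic reads after stimulation buffer, normalised to controls.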
# PGK inhibitor: inhibitors of T. brucei phosphoglycerate kinase | 0.043% of 380,000 active | Potency, µM (doses to about 57.5 µM), for the others: top-dose activity change, negative = inhibition, actives largely listed as inhibitors | AID 602233 | P07378 | PGK/GAPDH coupled, Kinase-Glo luminescence, 60 min; also: potency is read from the fitted curve at half-maximal effect; nearly all actives have a fitted effect of over 60% in size
#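 Recombinant glycosomal PGK reaction used 1,3-bisphosphoglycerate generated in-well by GAPDH (100nM final) in 100mM TEA pH 7.6, 5mM MgCl2, 0.01% Tween-20. After 60 minutes at room temperature, ATP was read by Kinase-Glo Plus luminescence end-point.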
# Active calls of the source: *; i = inactive; ? = inconclusive; / = not tested or not shown; ! = not active in a repeat; [ ] = dose if it differs, or a comment. Unless noted, calls follow the shape of the dose curve; as a rule, active = well fitted curve in the direction sought with a large enough effect; inconclusive = small, poorly fitted or top-dose-only effect, or another doubt; inactive = no such curve, though single readings can be large; an effect the other way counts as inactive or inconclusive. % is scaled to controls: 0 for no effect and ±100 for the full control effect.
SMILES,Pin1 inhibitor,RGS4 inhibitor,KCNH2 WT inh,GCN5L2 inh,KCNH2 3.1 block,PGK inhibitor
Clc1ccc2c(c1)C(c1ccccc1Cl)=NCc1nnc(N3CCN(CCSc4ccccc4)CC3)n1-2,26%,12%,-153*,26%,-12,-6%
Cc1ccc(OP(=O)(NCc2ccccc2)Oc2ccc(C)cc2)cc1,1%,-21%,-12,-7%,-87*,-8%
CN1CCC[C@@H]1c1cccnc1,/,i,/,?,/,/
CON(C)C(=O)Nc1ccc(Br)c(Cl)c1,/,/,/,25%,/,/
CCC1(O)C(=O)OCc2c1cc1n(c2=O)Cc2cc3c(N)cccc3nc2-1 (stereo not drawn),-6%,-32%,-2,/,/,-3%
Oc1cccc[c]1[Hg][Cl],/,/,/,0.089µM*,/,/
Cc1ccccc1O,-8%,4%,-6,-6%,3,-4%
Nc1ccc(CCN2CCN(c3cccc(C(F)(F)F)c3)CC2)cc1,-11%,?,9,-12%,-72*,-10%
O=c1cc(C(F)(F)F)c2cc3c4c(c2o1)CCCN4CCC3,/,3%[11.4 µM],-72*,-1%[0.501 µM],-109*,-3%
OC[C@@H]1[C@@H](O)[C@H](O)[C@H]2[C@@H](O)CCN21,/,/,/,-16%,/,/
Cc1ccc2c(c1Cl)NC(C(=O)O)C1CC(Sc3ccccc3[N+](=O)[O-])C(Cl)C21 (stereo not drawn),?,-50%[56.9 µM],2,3%,-7,-16%
C[N+]1([O-])[C@H]2CC[C@H]1CC(OC(=O)[C@@H](CO)c1ccccc1)C2 (stereo partly drawn),/,/,/,-13%,/,/
N#CC(C#N)=Cc1ccc(O)c(O)c1,6%,19µM*!,0,-16%,12,-6%
N#Cc1cc(F)c(N2CCNCC2)cc1Cl,0%,-7%,-1,1%,-9,-6%
CC1CC2CCC(O2)C(C)C(=O)OC(C)CC2CCC(O2)C(C)C(=O)OC(C)CC2CCC(O2)C(C)C(=O)OC(C)CC2CCC(O2)C(C)C(=O)O1 (stereo not drawn),/,/,/,-14%,/,/
CCCCCCCCCCCCCCOS(=O)(=O)O,/,/,/,8.9µM*,/,/
CCCCN1C(=O)/C(=C\c2ccco2)C(=O)N(CCc2ccccc2)C1=O,-4%,-106%[56.9 µM],14,40µM*,-9,-14%
CCCCCSc1cc(OC)c(CCN(C)C)cc1OC,2%,-23%,14,4%,-70*,-10%
O=C(COc1ccc2ccc(=O)oc2c1)N1CCC(C(=O)O)(c2ccccc2)CC1,-10%,4%,-2,25µM*,1,-4%
N/C(=N\N=C/c1ccc(-c2ccc(O)c(C(=O)O)c2)o1)N[N+](=O)[O-],?,-22%,13,?,14,10µM*
Cc1ccc(C[N+](C)(C)C)o1,/,?,/,14µM*!,/,/
Cc1nn(C)c(C)c1-c1cccc2c1CCC(N(C)C)C2 (stereo not drawn),/,/,/,25%,/,/
CCCCCCCC/C=C\CCCCCCCC(=O)OC[C@@H](COP(O)(O)=S)OC,/,/,/,5µM*,/,/
COC(=O)C1=C(c2cccc(OC)c2OC)C[C@@H]2CC[C@H]1N2C(=O)NCCS(C)=O (stereo partly drawn),0%,-5%,-163*,/,6,i
CN(C)C(=S)SSC(=S)N(C)C,11%,7%,13,14µM*,12,0%
SMILES,Pin1 inhibitor,RGS4 inhibitor,KCNH2 WT inh,GCN5L2 inh,KCNH2 3.1 block,PGK inhibitor
COC(=O)C1=C(c2ccccc2OCc2ccccc2)C[C@@H]2CC[C@H]1N2C(=O)NCc1ccc(Br)cc1,3%,-33%,0,-2%,-82*,-1%
CNNC,/,/,/,-23%,/,/
Cc1ccc2c(c1)CC1(CN2C)C(=O)NC(=O)N(c2ccccc2C)C1=O (stereo not drawn),-9%,39%[11.4 µM],-9,7%,4,-4%
N#Cc1ccc(N2CCNCC2)c(F)c1,-5%,23%,?,-2%,-76*,-10%
COC(=O)C(O)C(O)(CCC(C)C)C(=O)OC1C(OC)=CC23CCCN2CCc2cc4c(cc2C13)OCO4 (stereo not drawn),/,/,/,12%,/,/
Nc1ccc(CCN2CCCC2)cc1,0%,3%,-9,-10%,-17,-6%
CCOP(=S)(OCC)Oc1nc(Cl)c(Cl)cc1Cl,-1%,-48%,-1,?,17,-12%
COP(=O)(OC)c1nc(-c2cccc3ccccc23)oc1N1CCOCC1,0%,-6%,0,28µM*,1,4%
Brc1c(NC2=NCCN2)ccc2nccnc12,/,19µM*,/,-5%,/,/
CCCCCSc1cc(O)c(C(CNC)C(C)C)cc1OC (stereo not drawn),2%,-15%,3,-12%,-2,-4%
N#CC(O[C@@H]1OC(COC2OC(CO)C(O)C(O)[C@@H]2O)C(O)C(O)C1O)c1ccccc1 (stereo partly drawn),/,/,/,10%,/,/
C=CCNC(=S)N1Cc2ccccc2-n2nncc2C1,/,/,-120*,/,17,-7%
CN1C(=O)NC(=O)/C(=C/c2ccc([N+](=O)[O-])o2)C1=O,?,?,-2,-2%,-3,14µM*
CCOc1ccccc1NC(=O)c1sc2nc3c(cc2c1N)CN(Cc1ccccc1)CC3,?,-28%,/,0%,/,-1%
CCCCCCCCOC(=O)c1ccccc1C(=O)OCCCCCCCC,/,/,/,-16%,/,/
COc1ccc2[nH]c(C)c(CCNCc3cc(OC)c(OC)c(OC)c3)c2c1,?,4%,-10,-10%,-3,-8%
CCCCCCn1c(O)c(C=NC2CCN(Cc3ccccc3)CC2)c(=O)[nH]c1=O,1%,16%,-1,2%,-95*,-3%
CCC1CN2CCC1CC2C(O)c1ccnc2ccc(OC)cc12 (stereo not drawn),/,/,/,-6%,/,/
CN1C(=O)[C@]23CC4=CC=C[C@H](O)[C@H]4N2C(=O)[C@@]1(CO)SS3,/,/,/,-12%,/,/
